The record followed here is PubChem BioAssay (NCI).

Some test systems named below: SR leukemia; RPMI-8226 leukemia; OVCAR-8 ovarian; OVCAR-5 ovarian; OVCAR-4 ovarian; SK-OV-3 ovarian; IGROV1 ovarian; OVCAR-3 ovarian; NCI/ADR-RES ovarian; T-47D breast; BT-549 breast; SW-620 colon; MCF7 breast; HCT-116 colon; HCC-2998 colon; KM12 colon; MDA-MB-468 breast; HS 578T breast; MDA-MB-435 melanoma.
What all share (experiment): NCI-60 one-dose screen, 48 h (100 = growth as untreated, 0 = no growth, -100 = all killed)
Common to all, as to conditions: 10 µM unless noted

This is part of a sample that, as a whole, favours compounds with a hit. Of some 83,000 tested, about 20% had one in any assay.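 In brief: 96-well plates, 48 h treatment, single concentration, percent growth endpoint.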 Unmarked numbers belong to inactive results. The source made the active and inactive calls. How the source made its calls: active means growth percent below 10; inactive means the rest.

As for `C=C1CCC2C3(C)COC(c4cccs4)OC3CCC2(C)C1CC(Sc1ccccc1)C1=CCOC1=O` (centres undefined), the growth with SR leukemia was 46.1%; with RPMI-8226 leukemia, 16.1%; with OVCAR-8 ovarian, 66%; with OVCAR-5 ovarian, 102%; in the test with OVCAR-4 ovarian, 83.6%; in the test with SK-OV-3 ovarian it was 131%. Also, the growth in the test on IGROV1 ovarian is 95.5%; in the test on OVCAR-3 ovarian it was 86.1%; with NCI/ADR-RES ovarian, 2.64% (active); in the test on T-47D breast, 82.3%; in the test on BT-549 breast it was 25.8%; in the test on SW-620 colon, 80%. Further, the growth in the test on MCF7 breast was 38.2%; in the test with HCT-116 colon, 32.4%; in the test on HCC-2998 colon, 81.5%; in the test on KM12 colon, 89.2%; in the test on MDA-MB-468 breast, 90.5%.

Consider `CN(C)c1nc(NCCNS(=O)(=O)c2ccc(C3=Nc4c(N)nc(N)nc4NC(c4ccccc4)C3)cc2)nc(Nc2ccc(F)cc2)n1` (centres undefined), for which the growth with SR leukemia is 1.17% (active); in the test on RPMI-8226 leukemia it was 4.93% (active); in the test with OVCAR-8 ovarian it was 42.3%; in the test with OVCAR-5 ovarian, 75.3%; with OVCAR-4 ovarian it was 38.9%; with SK-OV-3 ovarian, 80.7%. Further, the growth with IGROV1 ovarian was 32.1%; in the test on HS 578T breast, 46.3%; in the test on NCI/ADR-RES ovarian, 92.9%; with T-47D breast, 39.8%; with BT-549 breast, 29.1%; with MDA-MB-435 melanoma, 41.6%. Besides, the growth in the test on SW-620 colon was 49.9%; with MCF7 breast, 17.3%; with HCT-116 colon, 32.7%; with HCC-2998 colon it was 31.9%; in the test with KM12 colon it was 33.8%; in the test on MDA-MB-468 breast it was -35.8% (active).

Turning to `C=C1CC[C@@H]2[C@]3(C)COC(c4cn(-c5ccccc5)nc4-c4ccccc4)O[C@@H]3CC[C@@]2(C)[C@@H]1C/C=C1/C(=O)OC[C@H]1O` (some centres undefined), the growth is -32.7% (active) in the test on SR leukemia; -10.3% (active) in the test with RPMI-8226 leukemia; -49.5% (active) with OVCAR-8 ovarian; -50.5% (active) in the test on OVCAR-5 ovarian; -30.4% (active) in the test with OVCAR-4 ovarian; 12.6% in the test on SK-OV-3 ovarian. Moreover, the growth in the test with IGROV1 ovarian is -76.7% (active); in the test on OVCAR-3 ovarian, -77.8% (active); in the test with T-47D breast it was -62.9% (active); with BT-549 breast it was -88.9% (active); with MDA-MB-435 melanoma, -65.9% (active); in the test with MCF7 breast it was -9.94% (active). Also, the growth was -97.5% (active) with HCT-116 colon, -97.7% (active) with HCC-2998 colon, -56.2% (active) with KM12 colon and -90.1% (active) in the test on MDA-MB-468 breast.

Take `Cc1c(C(=O)NNC(=O)Nc2ccc(Cl)cc2)nnn1-c1ccc(Br)cc1`: the growth with SR leukemia is 89.9%; with RPMI-8226 leukemia, 98.7%; with OVCAR-8 ovarian, 101%; in the test with OVCAR-5 ovarian, 102%; in the test on OVCAR-4 ovarian it was 86.4%; in the test on SK-OV-3 ovarian, 79.6%. Besides, the growth in the test on IGROV1 ovarian is 97.6%; in the test on OVCAR-3 ovarian it was 116%; with NCI/ADR-RES ovarian it was 94.4%; with T-47D breast, 88.8%; in the test on BT-549 breast it was 102%; in the test with MCF7 breast, 85%. In addition, the growth in the test on HCT-116 colon was 90.7%; in the test with HCC-2998 colon, 106%; with KM12 colon, 103%; with MDA-MB-468 breast, 91%.

For `COc1ccc(/C=N/NC(=O)Cn2nc(Cc3ccc(OC)cc3)c3onc(C)c3c2=O)cc1`, the growth is 53.4% with SR leukemia; 53.7% in the test with RPMI-8226 leukemia; 45% with OVCAR-8 ovarian; 52.2% in the test on OVCAR-5 ovarian; -9.28% (active) in the test with OVCAR-4 ovarian; 25.9% in the test with SK-OV-3 ovarian. The growth in the test on IGROV1 ovarian is 77.6%; with HS 578T breast it was 36.3%; with NCI/ADR-RES ovarian it was 40.6%; in the test on T-47D breast, 40.7%; with BT-549 breast, 36.9%; with MDA-MB-435 melanoma it was 62%. Further, the growth in the test with SW-620 colon was 56.6%; with MCF7 breast it was 45%; in the test with HCT-116 colon, 32.3%; in the test on HCC-2998 colon, 6.89% (active); in the test on KM12 colon it was 53%; in the test with MDA-MB-468 breast it was 67.4%.

Consider `CCS(=O)(=O)N1CCCC(C(=O)Nc2nc3ccc(NC(=O)c4ccc(F)c(OC)c4F)cc3s2)C1` (centres undefined), for which the growth is 27.8% in the test with SR leukemia; 30.4% in the test with RPMI-8226 leukemia; 57.7% with OVCAR-8 ovarian; 101% in the test with OVCAR-5 ovarian; 39.4% with OVCAR-4 ovarian; 70.2% in the test on SK-OV-3 ovarian. For the same compound, the growth was 80.9% in the test with IGROV1 ovarian; 47.6% in the test on HS 578T breast; 52% in the test with NCI/ADR-RES ovarian; 7.96% (active) in the test with T-47D breast; 13.2% in the test on BT-549 breast; 53.8% in the test on MDA-MB-435 melanoma. Besides, the growth with SW-620 colon is 88.7%; in the test on MCF7 breast, 30.1%; in the test with HCT-116 colon it was 41%; in the test on HCC-2998 colon, 86.9%; in the test with KM12 colon it was 61.6%; with MDA-MB-468 breast it was 7.13% (active).

As for `COc1cc(/C=C/C(=O)c2ccccc2)ccc1Oc1nc(Nc2ccc(F)cc2)nc(N(C)C)n1`, the growth in the test on SR leukemia is 1.38% (active); in the test with RPMI-8226 leukemia it was -8.57% (active); with OVCAR-8 ovarian, 22.1%; in the test with OVCAR-5 ovarian, 49.1%; in the test with OVCAR-4 ovarian, 27.7%; with SK-OV-3 ovarian it was 79.7%. For the same compound, the growth is 48.8% with IGROV1 ovarian; 36.2% with HS 578T breast; 11.3% in the test on NCI/ADR-RES ovarian; 13% in the test on T-47D breast; -6.57% (active) in the test with BT-549 breast; 24.9% with MDA-MB-435 melanoma. The growth with SW-620 colon was -0.837% (active); in the test on MCF7 breast, 5.96% (active); in the test on HCT-116 colon, -83.1% (active); in the test with HCC-2998 colon it was 59%; in the test on KM12 colon, 40.8%; in the test on MDA-MB-468 breast, 21.5%.

For the compound `O=C1NC(=O)c2c1c1c3cc(Br)ccc3[nH]c1c1oc3ccc(F)cc3c21`, the growth in the test with SR leukemia is 4.79% (active); in the test on RPMI-8226 leukemia, 14.8%; with OVCAR-8 ovarian, -44.7% (active); with OVCAR-5 ovarian, 51.7%; with OVCAR-4 ovarian, -88% (active); in the test on SK-OV-3 ovarian, -5.1% (active). Moreover, the growth was -46.9% (active) in the test with IGROV1 ovarian; -34.9% (active) in the test with HS 578T breast; 10% in the test on NCI/ADR-RES ovarian; -20.1% (active) in the test with T-47D breast; 15.1% in the test on BT-549 breast; 33.7% in the test with MDA-MB-435 melanoma. In addition, the growth is 3.59% (active) in the test on SW-620 colon; -47.5% (active) in the test with MCF7 breast; 0.579% (active) in the test on HCT-116 colon; -9.47% (active) in the test with HCC-2998 colon; 15.1% in the test with KM12 colon.

As for `CC(=O)Oc1ccccc1C(=O)[Se]C(=NC1CCCCC1)NC1CCCCC1`, the growth with SR leukemia was -15.7% (active); in the test with RPMI-8226 leukemia, 4.77% (active); with OVCAR-8 ovarian, -81.8% (active); in the test on OVCAR-5 ovarian it was -89.6% (active); in the test with OVCAR-4 ovarian, -85.9% (active); in the test with SK-OV-3 ovarian, -99.1% (active). Besides, the growth is -94% (active) with IGROV1 ovarian; -71.6% (active) in the test on OVCAR-3 ovarian; -63.3% (active) in the test on NCI/ADR-RES ovarian; -43.3% (active) in the test with T-47D breast; -91.7% (active) in the test on BT-549 breast; -82.1% (active) in the test with MCF7 breast. Also, the growth with HCT-116 colon was -69.9% (active); in the test on HCC-2998 colon, -92.6% (active); with KM12 colon it was -67.8% (active); with MDA-MB-468 breast, -77.8% (active).
